Reference: PubChem BioAssay (EPA / NIEHS)
Results filed as inconclusive are left out. Activity calls are given as the source filed them. Rule for the calls, unless noted: active = hit-call score of the fitted dose curve at least 0.9, where 1 is the maximum; inconclusive = response in the unintended direction; inactive = score below 0.9.

Assays:
Caspase-1 (Homo sapiens) = Caspase-1 (Homo sapiens) (UniProt P29466); test: NVS_ENZ_hCASP1: NovaScreen (NVS) Enzymatic Assay for human Caspase 1 (CASP1) (AID 2283132)
Caspase-1 (Homo sapiens), sequence (P29466 whole entry, looked up): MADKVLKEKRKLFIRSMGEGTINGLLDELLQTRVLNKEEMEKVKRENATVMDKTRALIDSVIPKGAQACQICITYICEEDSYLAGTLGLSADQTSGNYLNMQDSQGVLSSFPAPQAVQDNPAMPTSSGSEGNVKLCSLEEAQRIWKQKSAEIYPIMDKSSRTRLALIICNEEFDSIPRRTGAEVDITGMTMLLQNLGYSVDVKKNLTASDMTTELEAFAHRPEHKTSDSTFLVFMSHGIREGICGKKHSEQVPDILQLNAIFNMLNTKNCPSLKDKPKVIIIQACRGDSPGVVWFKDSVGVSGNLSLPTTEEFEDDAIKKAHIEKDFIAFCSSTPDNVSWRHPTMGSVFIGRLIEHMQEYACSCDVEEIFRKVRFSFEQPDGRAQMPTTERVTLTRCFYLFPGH
How it was run: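 Compounds were first tested in duplicate at 25 uM, with follow-up concentration series up to 50 uM. The bacterially expressed enzyme was read by fluorescence at 1 h post-dosing. Signal loss versus DMSO baseline indicates reduced enzyme activity.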

[1] = molecular target: human Caspase 2 (CASP2), CASP2 (gene 835) (UniProt P42575); test: NVS_ENZ_hCASP2: NovaScreen (NVS) Enzymatic Assay for human Caspase 2 (CASP2) (AID 2283135)
human Caspase 2 (CASP2), CASP2 (gene 835), sequence (P42575 whole entry, looked up): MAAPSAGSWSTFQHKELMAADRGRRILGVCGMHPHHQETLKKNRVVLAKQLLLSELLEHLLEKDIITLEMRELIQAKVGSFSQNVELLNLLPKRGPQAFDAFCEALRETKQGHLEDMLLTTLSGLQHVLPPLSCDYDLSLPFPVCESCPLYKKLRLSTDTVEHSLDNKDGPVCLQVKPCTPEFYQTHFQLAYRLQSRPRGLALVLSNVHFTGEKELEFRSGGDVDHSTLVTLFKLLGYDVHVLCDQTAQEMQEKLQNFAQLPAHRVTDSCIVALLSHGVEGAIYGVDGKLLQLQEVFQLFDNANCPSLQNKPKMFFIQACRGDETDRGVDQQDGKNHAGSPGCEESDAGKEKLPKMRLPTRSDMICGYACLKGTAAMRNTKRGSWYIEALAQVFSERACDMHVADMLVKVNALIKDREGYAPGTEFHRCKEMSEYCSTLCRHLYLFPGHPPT
How it was run: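 Single-point duplicate testing at 25 uM preceded concentration series topping at 50 uM. Activity of the recombinant E. coli-derived protease was followed by fluorescent substrate cleavage 1 h post-dosing, relative to DMSO.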

[2] = molecular target: rat Adenylate Cyclase, Forskolin Stimulated, Adcy5 (gene 64532) (UniProt Q04400); test: NVS_ENZ_rACFSKBinding: NovaScreen (NVS) Enzymatic Assay for rat Adenylate Cyclase, Forskolin Stimulated (AID 2283232)
rat Adenylate Cyclase, Forskolin Stimulated, Adcy5 (gene 64532), sequence (Q04400 whole entry, looked up): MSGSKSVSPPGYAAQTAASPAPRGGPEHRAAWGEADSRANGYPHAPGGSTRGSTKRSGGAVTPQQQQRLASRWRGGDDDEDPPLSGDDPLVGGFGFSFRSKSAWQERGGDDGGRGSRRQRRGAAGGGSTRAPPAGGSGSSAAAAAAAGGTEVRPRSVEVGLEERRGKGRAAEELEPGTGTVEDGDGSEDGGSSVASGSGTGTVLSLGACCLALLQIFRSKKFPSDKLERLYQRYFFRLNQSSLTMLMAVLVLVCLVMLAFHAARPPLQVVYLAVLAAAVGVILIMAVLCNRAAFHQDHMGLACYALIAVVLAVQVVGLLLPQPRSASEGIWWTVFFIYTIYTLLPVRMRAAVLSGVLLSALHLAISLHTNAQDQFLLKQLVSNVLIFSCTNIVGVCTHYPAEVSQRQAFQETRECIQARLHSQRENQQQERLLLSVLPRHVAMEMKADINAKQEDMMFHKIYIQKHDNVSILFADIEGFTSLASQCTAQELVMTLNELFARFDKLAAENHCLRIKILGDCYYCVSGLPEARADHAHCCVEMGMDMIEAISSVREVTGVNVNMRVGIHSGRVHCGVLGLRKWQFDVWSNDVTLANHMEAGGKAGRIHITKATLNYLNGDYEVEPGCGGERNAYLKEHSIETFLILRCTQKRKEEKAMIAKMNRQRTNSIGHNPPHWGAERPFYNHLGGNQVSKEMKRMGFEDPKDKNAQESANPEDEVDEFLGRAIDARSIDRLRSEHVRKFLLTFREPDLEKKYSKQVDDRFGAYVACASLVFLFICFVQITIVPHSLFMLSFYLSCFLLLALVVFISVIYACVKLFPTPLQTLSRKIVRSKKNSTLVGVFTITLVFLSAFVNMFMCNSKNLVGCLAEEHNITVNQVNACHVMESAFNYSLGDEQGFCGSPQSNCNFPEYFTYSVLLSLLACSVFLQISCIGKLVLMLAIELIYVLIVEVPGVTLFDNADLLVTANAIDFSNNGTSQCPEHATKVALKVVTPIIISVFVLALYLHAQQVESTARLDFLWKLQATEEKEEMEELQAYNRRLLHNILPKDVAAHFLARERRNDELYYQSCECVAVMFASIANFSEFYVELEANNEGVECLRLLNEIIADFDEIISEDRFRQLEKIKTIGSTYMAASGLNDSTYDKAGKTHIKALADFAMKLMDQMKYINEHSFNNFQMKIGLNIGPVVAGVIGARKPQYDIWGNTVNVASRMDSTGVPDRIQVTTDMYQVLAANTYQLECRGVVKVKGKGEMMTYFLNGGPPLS
How it was run: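 Chemicals were first tested at 25 uM in duplicate, then hits run as concentration series with top concentration 50 uM. Enzyme source was rat forebrain membranes; radiometric filter read-out after 1 h, referenced to DMSO.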

[3] = molecular target: Norway rat Vesicular Monoamine Transporter (VMAT2), neurotransmitter transporter, Slc18a2 (gene 25549) (UniProt Q01827); test: NVS_TR_rVMAT2: NovaScreen (NVS) Transporter Assay for Norway rat Vesicular Monoamine Transporter (VMAT2), neurotransmitter transporter (AID 2283376);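 note: actives lower the bound radioligand signal below the DMSO level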
How it was run: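 Binding endpoint from rat forebrain tissue, cell-free; 1 h incubation; filtered radioligand counted; 25 uM duplicate primary then dose series; DMSO negative control.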

[4] = molecular target: rat CYP2C12, Cyp2c12 (gene 25011) (UniProt P11510); test: NVS_ADME_rCYP2C12: NovaScreen (NVS) CYP450-related Enzyme Activity (ADME) Assay for rat CYP2C12 (AID 2283119)
How it was run: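 Fluorescent-substrate turnover by recombinant rat CYP2C12, measured at 0.5 h, normalized to acetonitrile vehicle. Chemicals screened first at a single 10 uM concentration in duplicate, with concentration series for actives.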

[5] = molecular target: human Acetylcholinesterase (AChE), ACHE (gene 43) (UniProt P22303); test: NVS_ENZ_hAChE: NovaScreen (NVS) Enzymatic Assay for human Acetylcholinesterase (AChE) (AID 2283129)
How it was run: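 Actives from a duplicate single-point screen (25 uM) were followed up in concentration series. Enzyme activity read by absorbance (colorimetric) 0.33 hour after dosing, cell-free, normalized to DMSO, with loss of signal scored.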

[6] = molecular target: rat Neurotensin Receptor (NTS), Ntsr1 (gene 366274) (UniProt P20789); test: NVS_GPCR_rNTS: NovaScreen (NVS) G Protein-Coupled Receptor Assay for rat Neurotensin Receptor (NTS) (AID 2283308)
How it was run: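 Single-point duplicates at 25 uM, then concentration series to 50 uM max for hits, measured radioligand displacement on rat forebrain membrane preparations. Bound label counted by filtration scintillation at 1 h; signal loss relative to DMSO fitted.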

[7] = molecular target: human AMP-activated Protein Kinase, alpha 1 (AMPKa1), PRKAA1 (gene 5562) (UniProt Q13131); test: NVS_ENZ_hAMPKa1: NovaScreen (NVS) Enzymatic Assay for human AMP-activated Protein Kinase, alpha 1 (AMPKa1) (AID 2283130)
How it was run: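 Compounds were screened in duplicate at 25 uM, and those reaching ~30% inhibition were titrated up to 50 uM. The enzyme was recombinant human AMPKα1, and kinase turnover was read by fluorescence/mobility shift 1 h post-dosing as loss of signal versus DMSO.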

[8] = molecular target: human Mitogen-Activated Protein Kinase 1 (MAPK 1), MAPK1 (gene 5594) (UniProt P28482); test: NVS_ENZ_hMAPK1: NovaScreen (NVS) Enzymatic Assay for human Mitogen-Activated Protein Kinase 1 (MAPK 1) (AID 2283175)
How it was run: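 Cell-free recombinant human MAPK1 enzymatic assay, fluorescence/electrophoretic mobility shift read at 1 h; loss of signal vs DMSO. Primary screen in duplicate at 25 uM; actives (e.g. ≥30% inhibition) run as concentration-response up to 50 uM.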

[9] = system: rat Monoamine Oxidase, MAO-A, Peripheral (MAOAP), gene 29253; test: NVS_ENZ_rMAOAP: NovaScreen (NVS) Enzymatic Assay for rat Monoamine Oxidase, MAO-A, Peripheral (MAOAP) (AID 2283237)
How it was run: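 Scintillation counting tracked MAO-A activity in a cell-free rat liver mitochondrial membrane prep, read 1.17 hours after compound addition. Single-point duplicate testing at 25 uM preceded concentration-response follow-up; activity was fitted relative to DMSO.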

[10] = molecular target: rat Monoamine Oxidase, MAO-B, Central (MAOBC), Maob (gene 25750) (UniProt P19643); test: NVS_ENZ_rMAOBC: NovaScreen (NVS) Enzymatic Assay for rat Monoamine Oxidase, MAO-B, Central (MAOBC) (AID 2283238)
rat Monoamine Oxidase, MAO-B, Central (MAOBC), Maob (gene 25750), sequence (P19643 whole entry, looked up): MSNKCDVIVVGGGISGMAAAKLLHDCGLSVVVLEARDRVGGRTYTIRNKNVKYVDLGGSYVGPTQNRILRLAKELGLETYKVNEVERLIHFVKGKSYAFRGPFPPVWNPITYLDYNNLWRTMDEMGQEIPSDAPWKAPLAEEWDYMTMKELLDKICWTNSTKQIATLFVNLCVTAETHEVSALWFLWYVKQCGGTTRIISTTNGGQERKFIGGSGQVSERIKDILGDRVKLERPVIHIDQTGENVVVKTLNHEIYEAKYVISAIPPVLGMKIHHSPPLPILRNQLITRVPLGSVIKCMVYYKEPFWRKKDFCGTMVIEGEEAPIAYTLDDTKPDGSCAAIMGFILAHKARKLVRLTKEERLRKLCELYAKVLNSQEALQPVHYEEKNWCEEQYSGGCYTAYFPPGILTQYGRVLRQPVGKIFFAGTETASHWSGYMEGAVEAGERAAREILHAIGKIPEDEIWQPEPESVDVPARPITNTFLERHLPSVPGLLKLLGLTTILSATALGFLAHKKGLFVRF
How it was run: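 Here MAO-B activity in rat brain preparations is quantified radiometrically, counts taken at 1.17 hours. Concentration-response runs reach 50 uM, with plate controls, and values are fitted as loss of signal from the DMSO baseline.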

[11] = molecular target: rat Monoamine Oxidase, MAO-B, Peripheral (MAOBP), Maob (gene 25750) (UniProt P19643); test: NVS_ENZ_rMAOBP: NovaScreen (NVS) Enzymatic Assay for rat Monoamine Oxidase, MAO-B, Peripheral (MAOBP) (AID 2283242)
rat Monoamine Oxidase, MAO-B, Peripheral (MAOBP), Maob (gene 25750), sequence (P19643 whole entry, looked up): as above

[12] = system: rat Monoamine Oxidase, MAO-A, Central (MAOAC), gene 29253; test: NVS_ENZ_rMAOAC: NovaScreen (NVS) Enzymatic Assay for rat Monoamine Oxidase, MAO-A, Central (MAOAC) (AID 2283243);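 note: potency refers to inhibition seen as signal drop below DMSO baseline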
How it was run: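 Single-concentration duplicate testing at 25 uM, then concentration-response for actives, in a lysate-based radiodetection MAO-A activity assay from rat brain. Enzyme activity measured 1.5 hours post-dosing; DMSO served as negative control and baseline.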

[13] = molecular target: Voltage-dependent N-type calcium channel subunit alpha-1B (Rattus norvegicus) (UniProt Q02294); test: NVS_IC_rCaChN: NovaScreen (NVS) Ion Channel Assay for rat Calcium Channel, Type N (CaChN) (AID 2283317)
[14] = molecular target: human Ephrin type-A Receptor 2 (EphA2), EPHA2 (gene 1969) (UniProt P29317); test: NVS_ENZ_hEphA2: NovaScreen (NVS) Enzymatic Assay for human Ephrin type-A Receptor 2 (EphA2) (AID 2283155)
How it was run: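 Enzyme activity of recombinant EphA2 read by fluorescence after mobility-shift separation, 1 h after dosing. Chemicals first tested at 25 uM (duplicate); those passing threshold run as concentration series, top 50 uM, single replicate, relative to DMSO.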

[15] = molecular target: human Fibroblast Growth Factor Receptor 1 (FGFR1), FGFR1 (gene 2260) (UniProt P11362); test: NVS_ENZ_hFGFR1: NovaScreen (NVS) Enzymatic Assay for human Fibroblast Growth Factor Receptor 1 (FGFR1) (AID 2283159);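 for AC50: hits lower the signal so potencies describe inhibitors of the kinase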
human Fibroblast Growth Factor Receptor 1 (FGFR1), FGFR1 (gene 2260), sequence (P11362 whole entry, looked up): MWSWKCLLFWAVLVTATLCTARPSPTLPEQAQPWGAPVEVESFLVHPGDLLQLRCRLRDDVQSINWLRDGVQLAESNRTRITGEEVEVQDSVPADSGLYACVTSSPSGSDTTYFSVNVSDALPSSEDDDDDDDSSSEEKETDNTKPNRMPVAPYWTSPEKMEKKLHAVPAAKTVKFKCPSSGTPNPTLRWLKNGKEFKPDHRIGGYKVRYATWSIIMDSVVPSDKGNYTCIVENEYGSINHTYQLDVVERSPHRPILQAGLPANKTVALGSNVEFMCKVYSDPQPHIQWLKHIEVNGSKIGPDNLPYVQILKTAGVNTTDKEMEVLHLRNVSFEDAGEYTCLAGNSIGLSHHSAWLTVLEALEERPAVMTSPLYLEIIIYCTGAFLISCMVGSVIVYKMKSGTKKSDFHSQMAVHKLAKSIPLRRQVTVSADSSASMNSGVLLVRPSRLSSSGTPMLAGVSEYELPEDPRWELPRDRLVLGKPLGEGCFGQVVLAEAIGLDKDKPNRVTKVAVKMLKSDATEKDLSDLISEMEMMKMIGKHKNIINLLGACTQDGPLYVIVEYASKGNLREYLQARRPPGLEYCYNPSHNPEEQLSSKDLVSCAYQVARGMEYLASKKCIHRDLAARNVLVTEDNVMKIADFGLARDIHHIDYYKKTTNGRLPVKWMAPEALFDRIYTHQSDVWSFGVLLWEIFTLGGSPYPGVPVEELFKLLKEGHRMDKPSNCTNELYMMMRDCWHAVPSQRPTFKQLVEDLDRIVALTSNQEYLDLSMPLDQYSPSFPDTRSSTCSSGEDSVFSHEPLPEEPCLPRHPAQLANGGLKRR
How it was run: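 Cell-free recombinant kinase with fluorescent substrate, product separated by electrophoretic mobility shift; read 1 hour after dosing, loss of signal relative to DMSO. Initial screen in duplicate at 25 uM, actives followed in concentration series.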

[16] = molecular target: human Caspase 10 (CASP10), CASP10 (gene 843) (UniProt Q92851); test: NVS_ENZ_hCASP10: NovaScreen (NVS) Enzymatic Assay for human Caspase 10 (CASP10) (AID 2283133)
human Caspase 10 (CASP10), CASP10 (gene 843), sequence (Q92851 whole entry, looked up): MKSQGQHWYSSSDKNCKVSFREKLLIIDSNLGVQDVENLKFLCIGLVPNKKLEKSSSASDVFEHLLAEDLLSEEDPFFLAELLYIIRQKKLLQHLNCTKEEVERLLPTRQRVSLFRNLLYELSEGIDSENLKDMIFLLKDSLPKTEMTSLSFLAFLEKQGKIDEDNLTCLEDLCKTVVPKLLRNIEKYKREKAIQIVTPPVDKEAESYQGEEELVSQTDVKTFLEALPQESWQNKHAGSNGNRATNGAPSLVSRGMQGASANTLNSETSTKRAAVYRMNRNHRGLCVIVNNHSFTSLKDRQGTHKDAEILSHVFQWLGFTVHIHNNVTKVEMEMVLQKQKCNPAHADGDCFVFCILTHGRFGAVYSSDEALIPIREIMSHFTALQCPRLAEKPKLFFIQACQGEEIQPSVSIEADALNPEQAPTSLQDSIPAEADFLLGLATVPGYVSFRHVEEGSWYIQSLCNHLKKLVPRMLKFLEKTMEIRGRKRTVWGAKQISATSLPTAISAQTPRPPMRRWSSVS
How it was run: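 Fluorescence-intensity enzyme read-out of E. coli-expressed CASP10 activity, 1 h after compound. Single-point duplicates at 25 uM preceded concentration-response testing (top 50 uM) of hits; inhibition expressed as signal loss versus DMSO.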

[17] = CCTE_Harrill_HTTr_Apoptosis_PRF_DMEM_12hr: (Pilot) CCTE's 12-hour Apoptosis Assessment for the High-Throughput Transcriptomics (HTTr) Platform, in MCF-7 cells cultured in phenol red-free DMEM + 10% charcoal-stripped fetal bovine serum, Harrill Lab (AID 2283985; active = hit-call score of the fitted dose curve at least 0.9, where 1 is the maximum; inactive = score below 0.9)
How it was run: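 Caspase-3/7 activity by CellEvent Green high content imaging after 12 h compound exposure (eight concentrations) in MCF-7 grown in phenol red-free DMEM plus 10% charcoal-stripped serum; DMSO as baseline.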

[18] = molecular target: human Aurora Kinase A - serine/threonine-protein Kinase 6 (AurA), AURKA (gene 6790) (UniProt O14965); test: NVS_ENZ_hAurA: NovaScreen (NVS) Enzymatic Assay for human Aurora Kinase A - serine/threonine-protein Kinase 6 (AurA) (AID 2283142)
How it was run: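 Recombinant human AurA activity read by fluorescence after mobility-shift separation of product from substrate; 1 hour incubation. Chemicals first run in duplicate at 25 uM, then concentration series to 50 uM if over threshold; fitted relative to DMSO.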

[19] = molecular target: human NIMA (Never In Mitosis Gene A)-Related Kinase 2 (NEK2), NEK2 (gene 4751) (UniProt P51955); test: NVS_ENZ_hNEK2: NovaScreen (NVS) Enzymatic Assay for human NIMA (Never In Mitosis Gene A)-Related Kinase 2 (NEK2) (AID 2283188)
human NIMA (Never In Mitosis Gene A)-Related Kinase 2 (NEK2), NEK2 (gene 4751), sequence (P51955 whole entry, looked up): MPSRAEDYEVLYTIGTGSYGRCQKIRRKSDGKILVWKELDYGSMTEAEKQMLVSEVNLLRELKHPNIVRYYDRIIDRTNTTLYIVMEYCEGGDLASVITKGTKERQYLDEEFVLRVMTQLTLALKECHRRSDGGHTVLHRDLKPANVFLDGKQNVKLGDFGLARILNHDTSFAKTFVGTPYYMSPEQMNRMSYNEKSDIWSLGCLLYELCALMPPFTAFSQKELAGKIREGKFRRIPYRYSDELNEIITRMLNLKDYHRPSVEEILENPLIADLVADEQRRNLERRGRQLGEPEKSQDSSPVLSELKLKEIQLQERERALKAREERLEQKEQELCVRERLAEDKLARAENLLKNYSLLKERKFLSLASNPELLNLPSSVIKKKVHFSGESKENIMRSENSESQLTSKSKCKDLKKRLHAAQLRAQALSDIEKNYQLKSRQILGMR
How it was run: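 Compounds were first screened in duplicate at 25 uM, with actives followed up in concentration series. Recombinant NEK2 activity, cell-free, was read 1 h after dosing by fluorescence intensity after mobility-shift separation. Signal loss was scored against DMSO.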

[20] = system: guinea pig Atrionatriuretic Peptide Receptor A (ANPA), gene 100135578; test: NVS_GPCR_gANPA: NovaScreen (NVS) G Protein-Coupled Receptor Assay for guinea pig Atrionatriuretic Peptide Receptor A (ANPA) (AID 2283291)
How it was run: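 Displacement of specific radioligand from guinea pig cerebellum membranes was read by scintillation after 1 h. A duplicate single-point screen at 25 uM was followed by a concentration series up to 50 uM, analysed relative to DMSO.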

O=C(OC[C@H]1O[C@@H](OC(=O)c2cc(O)c(O)c(OC(=O)c3cc(O)c(O)c(O)c3)c2)[C@H](OC(=O)c2cc(O)c(O)c(OC(=O)c3cc(O)c(O)c(O)c3)c2)[C@@H](OC(=O)c2cc(O)c(O)c(OC(=O)c3cc(O)c(O)c(O)c3)c2)[C@@H]1OC(=O)c1cc(O)c(O)c(OC(=O)c2cc(O)c(O)c(O)c2)c1)c1cc(O)c(O)c(OC(=O)c2cc(O)c(O)c(O)c2)c1
AC50 (Caspase-1 (Homo sapiens)): 1.14 µM (active)
AC50 [1]: 4.65 µM (active)
outcome [2]: inactive
outcome [3]: inactive

COC(=O)c1ccccc1S(=O)(=O)NC(=O)Nc1nc(OC(F)F)cc(OC(F)F)n1
outcome [4]: inactive
outcome [5]: inactive

O=S(=O)(O)c1ccc(N=Nc2c(O)ccc3cc(S(=O)(=O)O)ccc23)cc1
AC50 (Caspase-1 (Homo sapiens)): 25 µM (active)
AC50 [1]: 20.4 µM (active)
outcome [6]: inactive

CCOC(N)=O
outcome [7]: inactive
outcome [8]: inactive

O=[N+]([O-])c1ccc(O)cc1
outcome [1]: inactive
AC50 [9]: 19.2 µM (active)
AC50 [10]: 18.1 µM (active)
AC50 [11]: 39.1 µM (active)
AC50 [12]: 16.6 µM (active)

Cc1nc(C)nc(N2C[C@@H](C)N(c3ccnc([C@@H](C)O)n3)[C@@H](C)C2)n1
outcome [1]: inactive

CC[C@@H]1C[C@H](N(Cc2cc(C(F)(F)F)cc(C(F)(F)F)c2)C(C)=O)c2cc(C(F)(F)F)ccc2N1C(=O)OC(C)C
outcome [1]: inactive
outcome [13]: inactive

Cc1ccc(C(C)(C)C)c(O)c1
outcome [1]: inactive
outcome [14]: inactive
outcome [15]: inactive

Cc1oc(-c2ccccc2)nc1CCOc1ccc(C[C@H](Nc2ccccc2C(=O)c2ccccc2)C(=O)O)cc1
outcome [16]: inactive
AC50 [10]: 25 µM (active)
outcome [11]: inactive
outcome [17]: inactive

CN1C(=O)N(c2ccccc2Br)Cc2cnc(Nc3ccc4c(c3)OCC(CO)O4)nc21 (centres undefined)
outcome [16]: inactive
AC50 [18]: 5.65 µM (active)
AC50 [15]: 0.0059 µM (active)
AC50 [19]: 0.00229 µM (active)

O=C(O)CCN(C1(C(=O)NO)CCCC1)S(=O)(=O)c1ccc(Oc2ccc(F)cc2)cc1
outcome [1]: inactive

CCc1cccc(CC)c1N
outcome [1]: inactive
outcome [15]: inactive
outcome [20]: inactive
